Reference: PubChem BioAssay
Where “and” joins values, the source holds several entries; their conditions need not be identical. Equal entries are not always repeated. Calls of active or inactive are those of the source. How the calls were made is not given here.

experiment: chitosan synthesis blockers in C. neoformans – flow cytometry, Cibacron Brilliant Red staining (AID 1347148); conditions: Cryptococcus neoformans chitosan, stronger effect = lower value; at 10 µM unless noted;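 further: compound exposure lasted three days at 37 degrees C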

Structure (SMILES)	fold fluorescence
CCCCC/C=C\C/C=C\CCCCCCCC(=O)NCCO	4.78 (inactive)
CCCC[C@H]1C(=O)O[C@H](C)[C@H](NC(=O)c2cccc(NC=O)c2OC)C(=O)O[C@@H](C)[C@@H]1OC(=O)CC(C)C	6.91 [at 93.5 µM] (inactive)
CCCCC/C=C\C/C=C\C/C=C\CCCCCCC(=O)NCCO	5.22 (inactive)
CCCCCCCCCCCCCCCCOC[C@@H](COP(=O)([O-])OCC[N+](C)(C)C)OC(C)=O	4.51 (inactive) and 4.92 (inactive)
COC[C@H]([C@@H](O)[C@@H](O)C(=O)NCC[C@@H](C)c1nc(/C=C/C[C@H]2OC3(C[C@H](O)[C@H]2C)OC([C@@H](C[C@@H](O)[C@@H](C)[C@@H](O)[C@@H](C)/C=C(C)/C(C)=C/C=C/C(C)=C\C#N)OC)[C@@H](OP(=O)(O)O)C3(C)C)co1)N(C)C (stereo not given in full)	9.76 [at 5 µM] (inactive)
CCCCC[C@@H](/C=C/C=C\CCCCCCCC(=O)O)OO	6.27 [at 1 µM] (inactive)
CCCCC/C=C\C/C=C\C/C=C\C/C=C\CCCC(=O)NCCO	5.85 (inactive)
CC(C)(O)[C@H]1O[C@H]2CC[C@@]3(C)[C@@](O)(CC[C@H]4Cc5c([nH]c6ccccc56)[C@@]43C)C2=CC1=O	8.47 [at 114.8 µM] (inactive)
CCCCC/C=C\C[C@@H](/C=C/C=C\C/C=C\CCCC(=O)O)OO	6.04 [at 1 µM] (inactive)
N#CC(C#N)=Cc1ccc(O)cc1	5.71 [at 293.8 µM] (inactive)
CCCCC/C=C\C/C=C\C/C=C\C=C\[C@H](CCCC(=O)O)OO	5.34 [at 1 µM] (inactive)
CCCCCC1OC1C/C=C\CCCCCCCC(=O)O (stereo not given)	4.22 [at 1 µM] (inactive)
CCCCC/C=C\C/C=C\C/C=C\C/C=C\CCCC(N)=O	4.13 (inactive)
CCCCC[C@@H](/C=C/C=C\C/C=C\C/C=C\CCCC(=O)O)OO	5.13 [at 1 µM] (inactive)
CCCCC/C=C\C=C\[C@H](CCCCCCCC(=O)O)OO	5.11 [at 1 µM] (inactive)
CCCCC/C=C\C/C=C\C/C=C\C/C=C\CCCCCC(=O)NCCO	5.48 (inactive)

experiment: blockers of cellular phospholipid synthesis – cell-based, LOPAC library, screen 4, primary screen (AID 1347384); conditions: animal cells, phospholipid biosynthesis inhibition screen; at 10 µM

Structure (SMILES)	outcome
C[C@H](N)Cc1cccc(C(F)(F)F)c1	inactive
C=CCN1C[C@@H](C)N([C@H](c2ccc(C(=O)N(CC)CC)cc2)c2cccc(OC)c2)C[C@@H]1C	inactive
N#CC(=Cc1ccc(O)c(O)c1)C(N)=S	inactive
N[C@@]1(C(=O)O)CC[C@@H](C(=O)O)C1	inactive
CCNC(=O)[C@H]1O[C@@H](n2cnc3c(N)ncnc32)C(O)[C@H]1O (stereo not given in full)	inactive
O=C(NC1CN2CCC1CC2)c1cc2ccoc2cn1 (stereo not given)	inactive
C[C@@H]1O[C@H](C[N+](C)(C)C)C[C@H]1O	inactive
C=CCN1CCC23c4c5ccc(O)c4O[C@H]2C(=O)CC[C@@]3(O)C1C5 (stereo not given in full)	inactive
CC(N)c1cccc(Cl)c1Cl (stereo not given)	inactive
CN1CCC[C@@H]1Cc1c[nH]c2ccc(Nc3ncccc3[N+](=O)[O-])cc12	inactive
Oc1ccc2c3c1O[C@H]1c4[nH]c5ccccc5c4C[C@@]4(O)C(C2)N(CC2CC2)CCC314 (stereo not given in full)	inactive
COc1cc(C(O)CN)ccc1O (stereo not given)	inactive
C[C@@H]1O[C@@H](O[C@H]2C[C@@H](O)[C@]3(CO)[C@@H]4C(CC[C@]3(O)C2)[C@@]2(O)CC[C@H](C3COC(=O)C3)[C@@]2(C)C[C@H]4O)[C@H](O)[C@H](O)[C@H]1O (stereo not given in full)	inactive
CN1CC[C@@]2(C)c3cc(OC(=O)Nc4ccccc4)ccc3N(C)[C@@H]12	inactive
c1ccc2cc(CC3=NCCN3)ccc2c1	inactive
CC(C)(C)OC(=O)NC1[C@H]2CNC[C@@H]12 (stereo not given in full)	inactive
NC1CC1c1ccccc1 (stereo not given)	inactive
NC(CCP(=O)(O)O)C(=O)O (stereo not given)	inactive
COc1ccc2c(c1)C13CCCCC1C(C2)N(C)CC3 (stereo not given)	inactive
C=CCN1CC[C@]23CCCCC2[C@H]1Cc1ccc(O)cc13 (stereo not given in full)	inactive
O=C1CC[C@@]2(O)C3Cc4ccc(O)c5c4C2(CCN3CC2CC2)[C@H]1O5 (stereo not given in full)	inactive
NC(CP(=O)(O)O)C(=O)O (stereo not given)	inactive
C[C@]12Cc3cn4c(nc3C=C1CCC1C2CC[C@@]2(C)[C@H]1CC[C@@]2(O)C#N)nc1ccccc14 (stereo not given in full)	inactive
CCCCCCCCCCCCCC(=O)O[C@@H]1[C@@H](C)[C@@]2(O)[C@@H](C=C(CO)C[C@@]3(O)C(=O)C(C)=C[C@@H]23)C2C(C)(C)[C@@]21OC(C)=O (stereo not given in full)	inactive
